Measurements: PubChem BioAssay (NCI)
About 83,000 compounds went through this panel and 20% of them were active in at least one assay; those are over-represented in the sample as a whole.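 Activity criterion: percent growth below 10, measured after cells in 96-well plates were exposed to a single compound concentration for 48 hours.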 The source made the active and inactive calls.

What was measured:
Experiment in all cases: NCI-60 one-dose screen, 48 h (100 = growth as untreated, 0 = no growth, -100 = all killed)
Conditions in all cases: 10 µM unless noted
[1] = system: DU-145 prostate
[2] = system: K-562 leukemia
[3] = system: MALME-3M melanoma
[4] = system: MDA-MB-231 breast
[5] = system: SF-268 CNS
[6] = system: SF-295 CNS
[7] = system: SF-539 CNS
[8] = system: UACC-257 melanoma
[9] = system: M14 melanoma
[10] = system: HCT-15 colon
[11] = system: HT29 colon
[12] = system: SNB-75 CNS
[13] = system: SNB-19 CNS
[14] = system: U251 CNS
[15] = system: PC-3 prostate
[16] = system: SK-MEL-5 melanoma
[17] = system: UACC-62 melanoma
[18] = system: LOX IMVI melanoma
[19] = system: SK-MEL-28 melanoma

Measured: growth

Cc1cc(NC(=O)c2cnc(N3CCN(CCOCCOCCOCCOCCC(=O)N[C@H](C(=O)N4C[C@H](O)C[C@H]4C(=O)N[C@@H](C)c4ccc(-c5scnc5C)cc4)C(C)(C)C)CC3)cn2)c2ncccc2c1
active: [2] 6.65% | [3] -31.7% | [4] -61.6% | [5] 8.05% | [6] -14.9% | [7] -75.5% | [8] -5.78% | [9] -33.7% | [11] 5.72% | [12] 6.69% | [14] 4.36% | [15] 1.95% | [16] -41.1% | [17] -57.1% | [18] -85.8% | [19] -75.1%
inactive: [1] 35% | [10] 60.5% | [13] 27.7%

COc1ccccc1Nc1cc(O)c2c(=O)cc(-c3ccccc3)oc2c1
inactive: [1] 45.6% | [2] 11.6% | [3] 44.1% | [4] 39.2% | [5] 44.9% | [6] 25.9% | [7] 28.3% | [8] 54% | [9] 20.8% | [10] 29.3% | [11] 17% | [13] 43.9% | [14] 22.1% | [15] 54.5% | [16] 24.6% | [17] 35.8% | [18] 39.9% | [19] 56.5%
active: [12] -4.79%

COc1ccc(/C=C(/c2ccccc2)[N+](=O)[O-])cc1
active: [1] -85.5% | [2] -7.82% | [3] -44.2% | [4] -49.3% | [7] -89.2% | [8] -0.12% | [10] -35% | [11] -26.7% | [12] -85.5% | [13] -19% | [14] -95.4% | [15] -56.7% | [16] -91.5% | [17] -17.6% | [18] -89.6% | [19] -17.7%
inactive: [5] 47.6% | [6] 33.2% | [9] 42.8%

COc1ccccc1/C=C1\Oc2cc(OCCCN3CCCC3)ccc2C1=O
inactive: [1] 98% | [3] 96.5% | [4] 86.5% | [5] 90.3% | [6] 99.2% | [7] 76.4% | [8] 109% | [9] 100% | [10] 77.7% | [11] 16.4% | [12] 83.5% | [13] 91.2% | [14] 76.5% | [15] 85.8% | [16] 79.8% | [17] 95.6% | [18] 75.8% | [19] 91.9%
active: [2] 4.95%

COc1ccc(C(O)c2cc3c(N)c(C(=O)Nc4ccc(Cl)cc4)sc3nc2C)cc1 (stereo not drawn)
inactive: [3] 21% | [4] 41.8% | [5] 42.8% | [6] 14.5% | [7] 20.7% | [8] 56.4% | [10] 12.3% | [13] 37.2% | [14] 20.2% | [15] 21.4% | [16] 15.4% | [17] 17.3% | [18] 29.2% | [19] 59.6%
active: [1] 6.92% | [2] 3.42% | [9] 7.86% | [11] -6.54% | [12] -22.5%

COc1nc(N)nc(-n2c(-c3ccc(C)cc3)nc3ccccc32)c1NCc1ccc(C)cc1
inactive: [1] 103% | [2] 87.2% | [3] 105% | [4] 80.4% | [5] 94.9% | [6] 92.8% | [7] 98.3% | [8] 100% | [9] 95.6% | [10] 94.8% | [11] 94.7% | [12] 75.5% | [13] 86.5% | [14] 83% | [15] 65.7% | [16] 96.8% | [17] 64.4% | [18] 87.8% | [19] 107%

Cc1cc(C)c(C=O)c(C)c1
inactive: [1] 117% | [2] 100% | [3] 114% | [4] 112% | [5] 104% | [6] 101% | [7] 106% | [8] 74.5% | [9] 84.3% | [10] 107% | [11] 98.8% | [12] 83% | [13] 102% | [14] 101% | [15] 79.9% | [16] 99.8% | [17] 108% | [18] 96.8% | [19] 110%
